Measurements: PubChem BioAssay AID1851 (National Center for Advancing Translational Sciences (NCATS), 2009)
“And” between values parts separate entries of the source, which are not always exact repeats. Identical values can stand only once. Among all 16,000 compounds or so, about 2,600 (16%) were called active. About 20% were inconclusive and are not listed. Calls come from the whole dose curve; as a rule, active = well fitted curve in the direction sought with a large enough effect; inconclusive = small, poorly fitted or top-dose-only effect, or effect the other way; inactive = no such curve, though single readings can be large or run the other way. These entries were drawn from the full list. More than one record can exist for a structure, and the calls need not agree.

These molecules were tested against Cytochrome P450 2D6 (Homo sapiens) (UniProt P10635) (assay: Cytochrome panel assay with activity outcomes). Details: recombinant CYP, pro-luciferin dealkylation, luminescence, p450-cyp2d6; series mostly up to 57.1 µM; activity, negative = inhibition: at the top concentration.
% is set by controls: 0 for no effect and ±100 for the full control effect.

Sequence of Cytochrome P450 2D6 (Homo sapiens) (P10635 whole entry, looked up): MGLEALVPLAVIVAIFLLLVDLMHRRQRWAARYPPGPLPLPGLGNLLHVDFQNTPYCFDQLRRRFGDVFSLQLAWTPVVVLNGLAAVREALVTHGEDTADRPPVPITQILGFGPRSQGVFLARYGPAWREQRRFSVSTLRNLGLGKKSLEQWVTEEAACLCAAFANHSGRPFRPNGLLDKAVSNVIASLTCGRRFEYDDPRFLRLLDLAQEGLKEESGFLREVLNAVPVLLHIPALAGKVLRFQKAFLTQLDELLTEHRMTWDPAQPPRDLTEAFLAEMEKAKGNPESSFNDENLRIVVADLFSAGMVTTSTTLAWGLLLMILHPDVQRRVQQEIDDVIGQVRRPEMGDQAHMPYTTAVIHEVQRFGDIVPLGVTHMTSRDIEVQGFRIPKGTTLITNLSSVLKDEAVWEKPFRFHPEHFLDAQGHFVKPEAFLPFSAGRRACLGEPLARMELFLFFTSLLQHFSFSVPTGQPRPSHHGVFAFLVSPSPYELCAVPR

Structure (SMILES) | activity, negative = inhibition | AC50
CN(C)c1nc(C#N)nc(N2CCOCC2)n1 | 9.46% (inactive) | 
CC(=O)N1N=C(c2cccc([N+](=O)[O-])c2)OC1c1ccccc1Cl (stereo not given) | -11.9% (inactive) | 
COC(=O)[C@H]1C[C@@H]1[C@H](NC(=O)OCc1ccccc1)c1ccccc1 | -9.48% (inactive) | 
CCCn1c(C)nc2c(c1=O)c1nc3ccccc3nc1n2CCC1=CCCCC1 | -23.2% (inactive) | 
CN(C)CCn1c(C(=O)O)cc2ccccc21 | 8.96% (inactive) | 
Cc1cccc(NC(=O)CSc2nnnn2C)n1 | -12.5% (inactive) | 
CCCCC(=O)Nc1ccc(C(=O)NNC(=O)CCc2ccccc2)cc1 | 8.04% (inactive) | 
Cc1ccc2[nH]c(-c3ccccc3)c(CN(C)C)c(=O)c2c1 |  | 0.0316 µM (active)
CN(Cc1ccco1)c1ncnc2ccc(-c3ccccc3Cl)cc12 |  | 7.94 µM (active)
CCn1cc(C(=O)N/N=C(/C)c2ccc(F)cc2)c(=O)c2cc(F)c(N3CCCC3)cc21 | -16.1% (inactive) | 
CCn1nnnc1SCC(=O)c1ccc2c(c1)OCCO2 | -25.7% (inactive) | 
COCCn1c(=O)c(-c2ccc(F)c(F)c2)nc2cncnc21 | -7.07% (inactive) | 
O=C(O)CC12C[C@H]3C[C@@H](CC(O)(C3)C1)C2 | 1.29% [at 11.4 µM] (inactive) | 
CC(=O)C1=C(O)C=C(c2ccco2)CC1c1ccco1 (stereo not given) | -12.8% (inactive) | 
CC(=O)Nc1ccc(S(=O)(=O)NCCc2ccc(F)cc2)cc1 |  | 15.8 µM (active)
Cn1ncc2c(Cl)ncnc21 | 12.3% [at 11.4 µM] (inactive) | 
COCCNc1cc(-c2ccccc2C(F)(F)F)ncn1 | 3.95% (inactive) | 
CC(C)NC(=O)N1CCC2(CC1)CCN(C(=O)c1ccncc1)CC2 | -3.15% (inactive) | 
CC(=O)N(/N=C1\Sc2ccccc2C1=O)c1ccccc1 | -8.57% (inactive) | 
CC1(C)[C@@H]2CC[C@]1(CC(=O)O)[C@H](Cl)C2 | 6.22% [at 11.4 µM] (inactive) | 
Cc1cccc(NC(=O)NNC(=O)c2cc(-c3ccccc3Cl)nc3ccccc23)c1 | 3.57% (inactive) | 
Clc1ccccc1CSc1nnc(/C=C/c2ccccc2)o1 | -13.5% (inactive) | 
CCn1c(COc2ccccc2)nnc1SCC(=O)c1cccc([N+](=O)[O-])c1 | -17.8% (inactive) | 
CC1=NC(C)(C)Cc2ccccc21 |  | 14.1 µM (active)

Structure (SMILES) | activity, negative = inhibition | AC50
CCOC(=O)c1cc2c(C)n(-c3ccc(C)cc3)c(C)c2ccc1=O | -13.2% (inactive) | 
CC12CS(=O)(=O)CC1SC(=S)N2c1ccccn1 (stereo not given) | -5.58% (inactive) | 
Fc1ccc(C2=Nn3c(Cc4ccccc4F)nnc3SC2)cc1 | -7.98% (inactive) | 
c1ccc(CCNc2nnnn2-c2ccccc2)cc1 | -16.8% (inactive) | 
COCC(=O)N1CCN(c2ccc([N+](=O)[O-])cc2)CC1 | 13.8% (inactive) | 
c1cnc(Nc2nc(-c3ccc4ccccc4c3)cs2)nc1 | -6.94% (inactive) | 
CCOC(=O)c1sc(NC(C)=O)nc1-c1ccccc1 | -5.02% (inactive) | 
COc1cccc(Cn2c(=O)c(-c3ccc(Cl)cc3)nc3cnc(OC)nc32)c1 | -8.08% (inactive) | 
CC(C)(C)CC(=O)NC(=S)Nc1ccccc1C(F)(F)F | -40.1% (inactive) | 
CCCC[C@@H]1C[C@H]1C(NC(=O)c1cccs1)c1ccccc1C(F)(F)F (stereo not given in full) | 2.19% (inactive) | 
CCCCC/C=C\C[C@H](O)/C=C\c1cccc(C[C@H](O)CCCCO)n1 | -6.38% (inactive) | 
Cc1nc(-c2cccnc2)sc1C(=O)Nc1ccc(F)cc1F | -13.3% (inactive) | 
CCN(CC)CCOC(=O)C1(c2ccc([N+](=O)[O-])cc2)CCCC1 |  | 3.98 µM (active) and 5.01 µM (active)
O=C(NCCc1ccccc1)C(=O)NCC1(c2ccccc2)CCCC1 | 22.4% (inactive) | 
O=C(CSCc1c(F)cccc1Cl)NCC1CCCO1 (stereo not given) | -8.79% (inactive) | 
CCC1CC(CSc2ncn[nH]2)OC1=O (stereo not given) | 22.7% (inactive) | 
CCOc1ccc2ccccc2c1C(=O)N[C@@H]1C(=O)N2[C@@H]1SC(C)(C)[C@@H]2C(=O)O | 3.09% [at 25.6 µM] (inactive) | 
Cn1c(COc2nnc(-c3ccc(Cl)cc3)c3ccccc23)nc2ccccc21 | -36.4% (inactive) | 
Cc1ccc(S(=O)(=O)N[C@H]2COC(=O)CC=C[C@@H](C)[C@H]3C=C[C@H](O)[C@@H](COC(=O)CC=C[C@H]2C)O3)cc1 | -6.53% [at 11.4 µM] (inactive) and 13.3% [at 11.4 µM] (inactive) | 
CN(Cc1ccco1)c1ccnc(-c2cccc(NS(C)(=O)=O)c2)n1 |  | 20 µM (active)
CC(=O)c1cccc(NC(=O)Oc2ccccc2)c1 | -0.0879% (inactive) | 
O=C(Nc1ccccc1)N1CCCC2(CCNCC2)C1 | -13.6% (inactive) | 
CCCCCC1=C2CNC(Cc3ccccc3)(C(=O)OC)C=C2C(C)C1=O (stereo not given) |  | 12.6 µM (active)
COc1cc2c(c(O)c1OC)C(=O)C(OC)CCC2 (stereo not given) | 9.33% (inactive) | 

Structure (SMILES) | activity, negative = inhibition | AC50
CC1(C)Cc2c(sc3c2C(=O)N(c2ccccc2)C2=NCCN23)CS1 | -11.5% (inactive) | 
CC(=O)[C@@H](C)CCO[C@@]1(C)OCC[C@@H]1C | 0.323% [at 11.4 µM] (inactive) | 
Cn1c(CNS(=O)(=O)c2ccc(F)cc2)n[nH]c1=S | -1.79% (inactive) | 
COc1ccc(N2CCN(S(=O)(=O)c3ccc4c(c3)CCCC4)CC2)c([N+](=O)[O-])c1 | -12.9% (inactive) | 
S=C(NCCSCc1ccc(Cl)cc1Cl)Nc1ccccc1 |  | 6.31 µM (active)
S=C1N[C@H](c2ccccc2)N[C@H](c2ccccc2)S1 |  | 3.98 µM (active)
Nc1c(C(=O)NCc2ccccc2)sc2nc3c(cc12)C(=O)CCC3 | -3.99% (inactive) | 
O=C(C[C@@H](c1ccccc1)N1CCCCC1)c1ccccc1 | -19.2% [at 11.4 µM] (inactive) | 
COc1ccc(/C=N/NC(=O)c2ccn[nH]2)cc1COc1ccc(F)cc1 | -5.88% (inactive) | 
Cn1cc(-c2nc3cncnc3n(-c3ccccc3)c2=O)c2ccccc21 | -7.45% (inactive) | 
CCCn1nc2cc(C(=O)NCc3ccc4c(c3)OCO4)ccc2c1OCC | -40.6% (inactive) | 
COc1cccc(CNc2ccc(F)c(Cl)c2)c1O | -15.3% (inactive) | 
C#CCSc1nc(Cc2ccc(Cl)cc2)nc2ccccc12 | -18.9% (inactive) | 
Cc1cc(-c2ccc(Cl)cc2)oc(=O)c1NC(=O)c1ccccc1 | -25.3% (inactive) | 
Cc1nc(NS(=O)(=O)c2ccccc2C)c2c3c(sc2n1)CCC3 | -4.47% (inactive) | 
CO[C@H]1C=CO[C@]2(C)Oc3c(C)c(O)c4c(O)c(c5c(c4c3C2=O)NC2(CCN(CC(C)C)CC2)N=5)=NC(=O)C(C)=CC=C[C@@H](C)[C@@H](O)[C@@H](C)[C@@H](O)[C@@H](C)[C@@H](OC(C)=O)[C@@H]1C | -2.37% [at 25.6 µM] (inactive) | 
COc1ccc(NC(=O)C(F)(F)F)cc1OC | 3.91% (inactive) | 
O=c1c(-c2ccc(Cl)cc2)[n+]([O-])c2ccccc2n1OCc1ccccn1 | 14.8% (inactive) | 
COC(=O)c1sccc1NC(=O)c1cc(-c2ccc(C)cc2)nc2ccccc12 | -8.26% (inactive) | 
COc1ccccc1-c1nccc(NCc2cccc(C)c2)n1 |  | 1.58 µM (active)
CC(C)C(C(=O)NCC1CCCO1)N(Cc1ccco1)C(=O)CNS(=O)(=O)c1ccc(F)cc1 (stereo not given) | -2.69% (inactive) | 
O=C(COc1cccc2ccccc12)N1c2ccccc2CCc2ccccc21 | -6.12% (inactive) | 
C=CCNC(=O)c1ccccc1Cl | -3% (inactive) | 
COCCCNC(=O)C1CC(=O)N(Cc2ccc(OC)cc2)C1 (stereo not given) | -5.7% (inactive) | 

Structure (SMILES) | activity, negative = inhibition | AC50
NC(=S)SCCC(=O)O | 4.51% [at 11.4 µM] (inactive) | 
CC(=O)N1CCC2(CC1)CN(c1ccncc1)C2 | 11.3% (inactive) | 
COc1ccc2[nH]cc(CCNc3cc(-c4ccccc4OC)ncn3)c2c1 |  | 12.6 µM (active)
Cc1nc2cnc(N3CCN(C)CC3)nc2n(-c2ccccc2)c1=O | 5.68% (inactive) | 
Cn1c(=O)c(-c2cc(F)cc(F)c2)nc2cncnc21 | 0.609% (inactive) | 
CCOc1ccc(-n2ccnc2SCC(=O)Nc2nnc(C)s2)cc1 | 0.439% (inactive) | 
Cn1c(N)c(C(=O)CSc2ccc3c(c2)OCCO3)c(=O)n(C)c1=O | -9.58% (inactive) | 
CN(C)Cc1ccccc1-c1ccc2ncnc(NCc3ccccc3)c2c1 |  | 7.94 µM (active)
c1cncc(CNc2nc(-c3ccoc3)nc3ccccc23)c1 |  | 5.01 µM (active)
O=c1cc(N2CCOCC2)oc2c(-c3ccccc3)cccc12 |  | inactive and 25.1 µM (active)
O=C(c1ccc([N+](=O)[O-])cc1)n1nc(-c2ccccc2)nc1NCc1ccccc1 | 13.4% (inactive) | 
CCc1c(C)c2c(C)[nH]nc2oc1=O | -6.95% (inactive) | 
Cc1sc(NC(=O)c2ccco2)c(C(c2ccncc2)N2CCOCC2)c1C (stereo not given) | -27% (inactive) | 
O=[N+]([O-])c1ccc2nc(-c3ccccc3)n(OCc3ccc(Cl)cc3)c2c1 |  | 6.31 µM (active)
CON/C=C(\C=Nc1ccccc1)c1ncc(C(F)(F)F)cc1Cl | 6.49% (inactive) | 
CN(C)C(=O)c1ccc(-n2nc(C(F)(F)F)c3c2CCCC3)cc1 |  | 8.91 µM (active)
COc1cccc(Nc2ncc3nc(C)c(=O)n(CCC#N)c3n2)c1 | -5.84% (inactive) | 
CS(=O)(=O)Nc1ccc(S(=O)(=O)N2CCOCC2)cc1 | 4.02% (inactive) | 
CC(=O)N(C[C@@H](C)C(=O)O)c1c(I)cc(I)c(N)c1I | 3.85% [at 25.6 µM] (inactive) | 
COc1ccc(-c2nn(-c3ccccc3)cc2/C=N/NC(=O)c2ccc(Br)o2)cc1 | 0.403% (inactive) | 
CCOC(=O)c1cnc2cc(-c3ccc(C(C)(C)C)cc3)nn2c1N | -11.3% (inactive) | 
CCOC(=O)N1CCN(C(=O)CNS(=O)(=O)c2cccs2)CC1 | -18.3% (inactive) | 
COc1cccc(-n2ccnc2SCC(=O)Nc2nccs2)c1 |  | 12.6 µM (active)
